Assay outcomes from PubChem.
BoNT-A LC inh2: blocks Botulinum neurotoxin A light chain protease. multiplex microsphere protease substrate cleavage, flow cytometry. inhibition, % at 10 µM. 0.17% of 360,000 active. AID 588499
Bead autofluor: counter-screen for toxin protease inhibitors: compound fluorescence. compound autofluorescence counterscreen, microsphere flow cytometry; stronger effect = higher value. AID 624483. 3.1% of 360,000 active. fluorescence intensity (concentration not given with the values); in the data active means fluorescence intensity above about 16000; inconclusive means no clear call, values can overlap the other calls
SARS 3CLpro inh: SARS-CoV 3CLpro protease inhibition. 0.14% of 290,000 active. recombinant SARS-CoV 3CLpro, quenched FRET peptide cleavage. inhibition, % at 6 µM; in the data active means inhibition above about 12%
Anthrax LF inh2: anthrax lethal factor protease inhibition. multiplex microsphere protease cleavage assay, LF. inhibition, % at 10 µM. 0.12% of 360,000 active. AID 588501
BoNT F protease: inhibitors of Botulinum neurotoxin F light chain protease; Multiplex microsphere protease cleavage assay, flow cytometry; inhibition, % at 10 µM; 0.22% of 360,000 active; AID 588497; in the data active means inhibition above about 35%, passing the limit was not always enough; inconclusive means no clear call, values can overlap the other calls
A number is an active result; - = inactive; ? = inconclusive; . = no result shown. Only some compounds are listed: those with a hit (about 3.5% of all), similar ones and a draw of the others. Unless noted, no stated cut-off is given here; in the data, active means inhibition above about 30%; inconclusive means no clear call, values can overlap the other calls; inactive means below that.

SMILES	BoNT-A LC inh2	Bead autofluor	SARS 3CLpro inh	Anthrax LF inh2	BoNT F protease
Cc1ccc(C)c(CN2C(=O)C3(OCCCO3)c3ccccc32)c1	-	23436	-	-	-
Cc1cc2c(c(=O)n1Cc1ccc3c(c1)OCO3)C(c1cccnc1)C(C#N)=C(N)O2 (centres undefined)	-	20731	-	-	-
CCN(CC)C1=CC(=O)OC12CCCCC2	?	22472	-	-	-
COC(=O)C1=C(O)CSC1=Nc1cccc(C(F)(F)F)c1	-	17678	-	-	-
CN(C(=O)c1ccc(NC(=O)Cc2ccc(NC(=O)C3CCN(C(=O)C4CCC4)CC3)cc2)cc1)C1CC1	-	-	.	-	-
COc1ccccc1-c1noc(-c2ccccc2C(=O)Nc2ccccc2)n1	-	-	-	-	-
CCOC(=O)C1=CN(Cc2cccc(I)c2)S(=O)(=O)N(C)C1C (centres undefined)	-	-	.	-	-
Cc1nc2c(C(=O)N3CCN(c4ccccn4)CC3)cnn2c(C)c1Cc1cccc(Cl)c1	-	-	-	-	-
COc1ccc(CCNC(=O)c2ccccc2NC(=O)c2ccco2)cc1OC	-	-	-	-	-
O=C(OC1CCN(c2ncc(C(F)(F)F)cc2Cl)CC1)c1ccccc1	-	22198	-	-	-
CCOC(=O)C(=O)NC1CCSC1=O (centres undefined)	-	-	-	-	-
Cc1nc2ccc(NC(=O)c3cccc(C(F)(F)F)c3)cc2o1	-	22143	-	-	-
COc1ccc(C(=O)NCc2c(C)oc(C)c2C(=O)O)cc1	-	-	-	-	36
CCOC(=O)CSc1nnc(CNC(=O)c2ccc(S(=O)(=O)N3CCOCC3)cc2)n1C	-	-	-	-	-
CCc1ccc(CN(C)CCc2ccccn2)cc1	?	16273	-	-	-
O=C1/C(=C/c2ccccc2)NC(=S)N1C(c1ccccc1)c1ccccc1	-	-	-	-	-
CCCn1c(S(=O)(=O)O)nc2ccccc21	-	-	-	-	-
CN(Cc1nc(-c2ccncc2)no1)S(=O)(=O)c1ccc(Cl)cc1	-	21129	-	-	-
COCCCNC(=O)c1cc(C)nc2ccc(F)cc12	-	21925	-	-	-
CCOC(=O)N1CCC(NC(=O)CCc2c(C)nc3c(c(C)nn3-c3ccccc3)c2C)CC1	-	-	.	-	-
CCOC(=O)C(C)NC(=O)CCc1nnc2ccc(N3CCC(C)CC3)nn12 (centres undefined)	-	-	-	-	37
COc1ccccc1N1CCN(C(=O)C(C)N(c2ccccc2)S(C)(=O)=O)CC1 (centres undefined)	?	21669	-	-	-
CN(Cc1cccc(Cl)c1Cl)c1ccc(S(=O)(=O)N2CCCCC2)cc1[N+](=O)[O-]	-	-	-	-	-
COc1ccccc1NS(=O)(=O)c1ccc(NC(=O)c2ccccn2)cc1	-	?	.	-	-
Cc1ccc(OCCN2C(=O)c3ccccc3C2=O)cc1	-	22823	-	-	-
SMILES	BoNT-A LC inh2	Bead autofluor	SARS 3CLpro inh	Anthrax LF inh2	BoNT F protease
CC(=O)C1C(c2ccccc2Cl)NC(=O)NC1(O)C(F)(F)F (centres undefined)	-	-	-	-	-
c1nc(N2CCCC2)c2[nH]cnc2n1	?	23416	-	-	-
CCOC(=O)C1CCN(Cc2ccc(F)c(F)c2)CC1	-	-	-	-	-
CC(=O)Nc1cnn(Cc2ccc(Br)cc2)c1	-	24279	-	-	-
CCOC(=O)c1sc2nc(CC(=O)OC)nc(NCCN3CCOCC3)c2c1C	-	-	-	-	-
CC(Oc1ccc(Cl)cc1Cl)C(=O)NC1CCSC1=O (centres undefined)	-	22259	-	-	-
O=C1/C(=C/c2cccnc2)SC(=S)N1C1CCS(=O)(=O)C1 (centres undefined)	-	-	-	-	-
COc1ccc(-n2c(O)c(C(C)=NCCN3CCNCC3)c(=O)[nH]c2=O)cc1	-	22171	-	-	-
COc1ccc(OC)c(NC(=O)CN(c2ccc(C)cc2)S(=O)(=O)c2c(C)noc2C)c1	-	-	-	-	-
CC1(C)CC(=O)c2cc(OCC(=O)O)ccc2O1	-	24044	-	-	-
CCCCn1c(N)c(Sc2ccc(Cl)cc2)c(=O)[nH]c1=O	-	19647	-	-	-
COc1ccc(NC(=O)c2ccco2)cc1NC(=O)c1ccco1	-	-	-	-	-
CC(Sc1ncccn1)C(=O)NC1CCCC1 (centres undefined)	-	-	.	-	-
